Test [1] in a line: Primary qHTS for inhibitors of SARS-S pseudo-typed particle cell entry (AID 1479145). Further: nearly all actives have a fitted effect of over 45% in size. On activity change, negative = inhibition: on the % scale 0 is the no-effect control and ±100 the full control effect. The settings on record: outcome: dose series up to 57.1 µM unless noted. On the technique in general: qHTS replaces the single test concentration by a dilution series.
Test [2] can be described thus: Primary qHTS for Huh7 cytotoxicity: counterscreen for inhibitors of MERS-S pseudotyped particle cell entry (AID 1479147). The settings on record: outcome: dose series up to 57.1 µM unless noted.
Test [3] is described as follows: Primary qHTS for inhibitors of MERS-S pseudo-typed particle cell entry (AID 1479149). Further: nearly all actives have a fitted effect of over 60% in size. On activity change, negative = inhibition: on the % scale 0 is the no-effect control and ±100 the full control effect. The settings on record: outcome: dose series up to 57.1 µM unless noted.
Test [4] can be described thus: Primary qHTS for Vero E6 cytotoxicity: counterscreen for inhibitors of SARS-S pseudo-typed particle cell entry (AID 1479150). The settings on record: outcome: dose series up to 57.1 µM unless noted.
Test [5] in a line: Cytotoxicity counterscreen for inhibitors of SARS-CoV-2 cell entry (AID 1645845). Further: nearly all actives have a fitted effect of over 50% in size. To be noted: outcome: dose series up to 57.1 µM unless noted. In outline:
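After a 15 min room-temperature ATPLite 1step step, luminescence reflected ATP remaining in HEK293-ACE2 cells exposed to compound for 1 h plus 48 h at 37 C, with percent activity set by cell and no-cell controls.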
For orientation: The purpose of a counterscreen is to sort out artefacts and off-target activity.

Test [6] is described as follows: Primary qHTS to identify inhibitors of SARS-CoV-2 cell entry (AID 1645846). Further: nearly all actives have a fitted effect of over 45% in size. The settings on record: SARS-CoV-2 pseudovirus cell entry assay, luminescence; activity change, negative = inhibition: at 57.1 µM (top of the series) unless noted. In outline:
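Entry measured by luciferase signal 48 h after adding SARS-CoV-2-S pseudotyped MLV particles to HEK293-ACE2 cells preincubated 1 h with compounds. Normalisation: bald particles and spike particles.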

Molecules are shown by their SMILES. Inconclusive results are not listed. The source made the active and inactive calls. The call rests on the fitted dose curve. Bridge positions count the residues as written; N and C are the ends. Square brackets hold non-standard residues; d marks the D form. Peptide text beside a SMILES is read from it. * marks the point of attachment. X1 = CCC(C)C(N)C1=NC(C(=O)*)CS1; dOrn = NCCC[C@@H](N)C(=O)O

As to `COc1ccc(C(=O)N2CCN(c3ccc4c(c3)CCC(=O)N4)CC2)cc1OC`, the Potency entry in test [1], in test [2], in test [3], in test [4] and in test [5] was “inactive” in each case.
On to `CCN1CCCC1CNC(=O)c1cc(S(=O)(=O)CC)ccc1OC` (centres undefined), for which the Potency result in test [1], in test [2], in test [3], in test [4] and in test [5] was “inactive” each time.
In the case of `O=S(=O)(O)CCCS(=O)(=O)O`, the Potency entry in test [1], in test [2], in test [3], in test [4] and in test [5] was “inactive” in each case.
For `C[N+](C)(CCCCCC[N+](C)(C)C1c2ccccc2-c2ccccc21)C1c2ccccc2-c2ccccc21`, the Potency result in test [1], in test [2], in test [3], in test [4] and in test [5] was “inactive” each time.
Turning to `O=[N+]([O-])O[C@@H]1CO[C@H]2[C@@H]1OC[C@@H]2O`, the Potency entry in test [1], in test [2], in test [3], in test [4] and in test [5] was “inactive” in each case.
Consider `CC(C)CCC[C@@H](C)[C@H]1CC[C@H]2[C@@H]3CC[C@H]4C[C@@H](O)CC[C@]4(C)[C@@H]3CC[C@]12C`, for which the Potency entry in test [1], in test [2], in test [3], in test [4] and in test [5] was “inactive” each time.
For the molecule `CCCc1ccc(C(=O)O)cc1`, the Potency entry in test [1], in test [2], in test [3], in test [4] and in test [5] was “inactive” each time.
`O=C(N[C@H]1CCS[C@H]2CCC[C@@H](C(=O)O)N2C1=O)[C@@H](S)Cc1ccccc1`: the Potency result in test [1], in test [2], in test [3], in test [4] and in test [5] was “inactive” in each case.
Take `COc1ccc(CCNCC(O)COc2cccc(C)c2)cc1OC` (centres undefined): the Potency entry in test [1], in test [2], in test [3], in test [4] and in test [5] was “inactive” each time.
With `COc1ccc(/C=C/C(=O)OCCC(C)C)cc1`, the Potency entry in test [1], in test [2], in test [3], in test [4] and in test [5] was “inactive” each time.
Turning to `C#C[C@]1(O)CC[C@H]2[C@@H]3CCC4=C/C(=N/O)CC[C@@H]4[C@H]3CC[C@@]21CC`, the Potency entry in test [1], in test [2], in test [3], in test [4] and in test [5] was “inactive” each time.
Take `COC(F)(F)C(Cl)Cl`: the Potency entry in test [1], in test [2], in test [3], in test [4] and in test [5] was “inactive” throughout.
As for `O=C(OC1C[C@@H]2CC3C[C@@H](C1)N2CC3=O)c1c[nH]c2ccccc12` (some centres undefined), the Potency entry in test [1], in test [2], in test [3], in test [4] and in test [5] was “inactive” each time.
As for `CO/N=C(\C(=O)N[C@@H]1C(=O)N2C(C(=O)O)=C(Cn3ccc(=N)n3CCO)CS[C@H]12)c1csc(N)n1`, the Potency entry in test [1], in test [2], in test [3], in test [4] and in test [5] was “inactive” throughout. The activity change, negative = inhibition in test [6] is -19.1%.
Take `CN1CCc2nc(C(=O)N[C@@H]3C[C@@H](C(=O)N(C)C)CC[C@@H]3NC(=O)C(=O)Nc3ccc(Cl)cn3)sc2C1`: the Potency entry in test [1], in test [2], in test [3], in test [4] and in test [5] was “inactive” in each case. Besides, the activity change, negative = inhibition in test [6] is -19.9%.
For `CCCC(=O)Nc1ncnc2c1ncn2C1O[C@@H]2COP(=O)(O)O[C@H]2[C@H]1OC(=O)CCC` (some centres undefined), the Potency entry in test [1], in test [2], in test [3], in test [4] and in test [5] was “inactive” in each case.
As to `NCc1ccccc1CC(=O)N[C@@H]1C(=O)N2C(C(=O)O)=C(CSc3nnnn3CC(=O)O)CS[C@H]12`, the Potency entry in test [1], in test [2], in test [3], in test [4] and in test [5] was “inactive” in each case. For the same molecule, the activity change, negative = inhibition in test [6] was -25.4%.
As for `CCC(Oc1ccccc1)C(=O)N[C@@H]1C(=O)N2[C@@H]1SC(C)(C)[C@@H]2C(=O)O` (some centres undefined), the Potency result in test [1], in test [2], in test [3], in test [4] and in test [5] was “inactive” in each case. The activity change, negative = inhibition in test [6] was -26.6% [at 114 µM].
Consider `CC(=O)Nc1c(I)c(C(=O)O)c(I)c(N(C)C(C)=O)c1I`, for which the Potency entry in test [1], in test [2], in test [3], in test [4] and in test [5] was “inactive” throughout. The activity change, negative = inhibition in test [6] was -20.3%.
For the molecule `C#C[C@]1(O)CC[C@H]2[C@@H]3CCC4=CC(=O)CCC4[C@H]3CC[C@@]21CC` (some centres undefined), the Potency result in test [1], in test [2], in test [3], in test [4] and in test [5] was “inactive” throughout. For the same molecule, the activity change, negative = inhibition in test [6] is -19.1%.
Take `O=P(O)(O)OP(=O)(O)O`: the Potency entry in test [1], in test [2], in test [3], in test [4] and in test [5] was “inactive” each time. In addition, the activity change, negative = inhibition in test [6] is -3.78%.
Regarding `CCOC(=O)CCC(=O)O[C@H]1[C@H](O[C@@H]2[C@@H](C)[C@H](O[C@H]3C[C@@](C)(OC)[C@@H](O)[C@H](C)O3)[C@@H](C)C(=O)O[C@H](CC)[C@@](C)(O)[C@H](O)[C@@H](C)C(=O)[C@H](C)CC2(C)O)O[C@H](C)C[C@@H]1N(C)C` (some centres undefined), the Potency entry in test [1], in test [2], in test [3], in test [4] and in test [5] was “inactive” in each case. The activity change, negative = inhibition in test [6] is -2.45%.
As for `CCC(C)C(N)C1=NC(C(=O)N[C@@H](CC(C)C)C(=O)N[C@H](CCC(=O)O)C(=O)N[C@H](C(=O)N[C@H]2CCCCNC(=O)[C@H](CC(N)=O)NC(=O)[C@@H](CC(=O)O)NC(=O)[C@H](Cc3cnc[nH]3)NC(=O)[C@@H](Cc3ccccc3)NC(=O)[C@H]([C@@H](C)CC)NC(=O)[C@@H](CCCN)NC2=O)[C@@H](C)CC)CS1` (some centres undefined) (X1-L[dE]IK[dOrn]I[dF]H[dD]N; lactam 4-C), the Potency entry in test [1], in test [2], in test [3], in test [4] and in test [5] was “inactive” each time. Besides, the activity change, negative = inhibition in test [6] is -8.8% [at 27.1 µM].

For the origin of these results see PubChem BioAssay (NCATS).
